In PubChem BioAssay AID1159580 (chemical genetic matrix, 2015):
Where “and” joins values, the source holds several entries; their conditions need not be identical. Equal entries are not always repeated. Among all 5,500 compounds or so, about 2,000 (36%) were called active. About 18% were inconclusive and are not listed. No stated cut-off is given here; in the data, active means normalized growth mostly below about 0.91 (no sharp cut-off); inconclusive means no clear call, values can overlap the other calls; inactive means mostly above about 0.92. This is one part of the list.

Test: chemical genetic growth profiling, strain panel (AID 1159580);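 further: tested at 20 µM; growth read once vehicle control cultures reached saturation at 30 °C; 1 = growth at the plate median or of vehicle wells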
Conditions: S. cerevisiae deletion strains, growth OD

Measured: normalized growth

O=C(Oc1cc(O)cc2c1C[C@@H](OC(=O)c1cc(O)c(O)c(O)c1)[C@@H](c1cc(O)c(O)c(O)c1)O2)c1cc(O)c(O)c(O)c1
active: locus YBR229C, strain ROT2, stronger effect = lower value 0.482 | locus YCL029C, strain bik1, stronger effect = lower value 0.668 | locus YDL035C, strain GPR1, stronger effect = lower value 0.133 | locus YDL074C, strain BRE1, stronger effect = lower value 0.334 | locus YDL101C, strain DUN1, stronger effect = lower value 0.147 | locus YDL185W, strain tfp1, stronger effect = lower value 0.872 | locus YDL192W, strain arf1, stronger effect = lower value 0.638 | locus YDR101C, strain arx1, stronger effect = lower value 0.806 | locus YDR162C, strain NBP2, stronger effect = lower value 0.0879 | locus YDR318W, strain mcm21, stronger effect = lower value 0.736 | locus YDR388W, stronger effect = lower value 0.759 | locus YDR502C, strain sam2, stronger effect = lower value 0.52 | locus YEL061C, strain CIN8, stronger effect = lower value 0.438 | locus YER155C, strain BEM2, stronger effect = lower value 0.775 | locus YER167W, strain BCK2, stronger effect = lower value 0.492 | locus YGL086W, strain mad1, stronger effect = lower value 0.431 | locus YGL248W, strain PDE1, stronger effect = lower value 0.24 | locus YGR078C, strain PAC10, stronger effect = lower value 0.621 | locus YGR135W, strain pre9, stronger effect = lower value 0.62 | locus YGR252W, strain gcn5, stronger effect = lower value 0.658 | locus YHR079C, strain IRE1 (second series), stronger effect = lower value 0.79 | locus YHR129C, strain ARP1, stronger effect = lower value 0.337 | locus YHR200W, strain rpn10, stronger effect = lower value 0.661 | locus YIL066C, strain RNR3, stronger effect = lower value 0.096 | locus YIL073C, strain SPO22, stronger effect = lower value 0.241 | locus YIR030C, strain dcg1, stronger effect = lower value 0.889 | locus YJL134W, strain LCB3, stronger effect = lower value 0.551 | locus YJL187C, strain SWE1 (second series), stronger effect = lower value 0.104
inactive: locus YAL021C, strain ccr4, stronger effect = lower value 1.01 | locus YAL026C, strain drs2, stronger effect = lower value 0.988 | locus YAL030W, strain snc1, stronger effect = lower value 1.01 | locus YBL061C, strain skt5, stronger effect = lower value 1.01 | locus YBR009C, strain hhf1, stronger effect = lower value 1.01 | locus YBR021W, strain FUR4, stronger effect = lower value 1.05 | locus YBR023C, strain chs3, stronger effect = lower value 1.02 | locus YBR171W, strain sec66, stronger effect = lower value 0.994 | locus YBR231C, strain swc5, stronger effect = lower value 1.02 | locus YBR279W, strain paf1, stronger effect = lower value 1.01 | locus YCL011C, strain gbp2, stronger effect = lower value 0.979 | locus YCL016C, strain dcc1, stronger effect = lower value 1.01 | locus YCL061C, strain MRC1, stronger effect = lower value 0.983 | locus YCL069W, strain vba3, stronger effect = lower value 0.992 | locus YCR088W, strain abp1, stronger effect = lower value 0.992 | locus YDL005C, strain med2, stronger effect = lower value 1.01 | locus YDL040C, strain nat1, stronger effect = lower value 0.998 | locus YDR001C, strain nth1, stronger effect = lower value 0.986 | locus YDR069C, strain doa4, stronger effect = lower value 1 | locus YDR137W, strain rgp1, stronger effect = lower value 0.99 | locus YDR159W, strain sac3, stronger effect = lower value 1.04 | locus YDR195W, strain ref2 1 | locus YDR297W, strain sur2, stronger effect = lower value 1.02 | locus YDR334W, strain swr1, stronger effect = lower value 0.996 | locus YDR335W, strain msn5, stronger effect = lower value 1.01 | locus YDR392W, strain spt3, stronger effect = lower value 1.02 | locus YEL003W, strain gim4, stronger effect = lower value 0.983 | locus YEL037C, strain rad23, stronger effect = lower value 0.982 | locus YEL061C, strain CIN8 (second series), stronger effect = lower value 1 | locus YER015W, strain faa2, stronger effect = lower value 0.989 | locus YER016W, strain bim1, stronger effect = lower value 1.02 | locus YER110C, stronger effect = lower value 0.956 | locus YER111C, strain swi4, stronger effect = lower value 0.974 | locus YER155C, strain BEM2 (second series), stronger effect = lower value 0.975 | locus YFR010W, strain ubp6, stronger effect = lower value 0.997 | locus YGL078C, strain dbp3, stronger effect = lower value 0.99 | locus YGL167C, strain pmr1, stronger effect = lower value 1.01 | locus YGL173C, strain kem1, stronger effect = lower value 1.02 | locus YGL227W, strain vid30, stronger effect = lower value 0.994 | locus YGL240W, strain doc1, stronger effect = lower value 1.05 | locus YGL253W, strain hxk2, stronger effect = lower value 1.03 | locus YHR013C, strain ard1, stronger effect = lower value 1.02 | locus YHR027C, strain rpn1, stronger effect = lower value 1.02 | locus YHR030C, strain SLT2, stronger effect = lower value 1.01 | locus YHR079C, strain IRE1, stronger effect = lower value 1 | locus YHR094C, strain hxt1, stronger effect = lower value 0.932 | locus YHR142W, strain chs7, stronger effect = lower value 1.01 | locus YIL125W, strain kgd1, stronger effect = lower value 0.958 | locus YJL092W, strain hpr5, stronger effect = lower value 0.989 | locus YJL095W, strain BCK1 (second series), stronger effect = lower value 1.02 | locus YJL115W, strain asf1, stronger effect = lower value 1 | locus YJL129C, strain trk1, stronger effect = lower value 1.03 | locus YJL154C, strain vps35, stronger effect = lower value 0.988 | locus YJL164C, strain tpk1, stronger effect = lower value 1.01 | locus YJL166W, strain qcr8, stronger effect = lower value 1.04 | locus YJL168C, strain set2, stronger effect = lower value 0.937
0.115 (active) and 0.99 (inactive): locus YJL095W, strain BCK1, stronger effect = lower value
